This passage reports growth inhibition results from PubChem BioAssay (NCI).

The panel holds about 79,000 compounds, 15% with a hit somewhere; the sample as a whole holds those more often. A number with no mark means an inactive call. Active and inactive are the calls of the source. Rule as the data show it: active = growth inhibition above about 70%; inactive = the rest.

The nature of experiment [1]: NCI Yeast Anticancer Drug Screen. Data for the rad50 strain (AID 155).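 Also: 0% = growth of vehicle-only cultures of the same strain.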 The settings on record: S. cerevisiae rad50 strain growth inhibition; at 50.0 µM; stronger effect = higher value. An outline of the steps: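 Cells are treated with compound, grown, and their growth is then scored against vehicle-only cultures of the same repair-deficient yeast strain.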
Experiment [2] in a line: NCI Yeast Anticancer Drug Screen. Data for the mec2-1 strain (AID 157). The conditions noted are these: S. cerevisiae mec2-1 strain, at 50.0 µM, stronger effect = higher value. An outline of the steps: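 Using mec2-1 yeast: add compound, measure growth, express inhibition versus vehicle-treated cultures.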
The nature of experiment [3]: NCI Yeast Anticancer Drug Screen. Data for the sgs1 mgt1 strain (AID 161).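 Also: 0% = growth of cultures given vehicle only.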 The settings on record: S. cerevisiae sgs1 mgt1 strain, at 50.0 µM, stronger effect = higher value. An outline of the steps:
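Growth of a repair-deficient yeast mutant was monitored after compound treatment and expressed as inhibition relative to vehicle-treated cultures.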

The nature of experiment [4]: NCI Yeast Anticancer Drug Screen. Data for the cln2 rad14 strain (AID 165).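 Also: 0% = growth equal to vehicle treated cultures.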 The settings on record: S. cerevisiae cln2 rad14 strain, at 50.0 µM, stronger effect = higher value. The essentials: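 Yeast strain cln2 rad14, bearing defects in cell cycle control and DNA repair, serves as the test system; values reflect growth inhibition compared with vehicle.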
Experiment [5] is described as follows: NCI Yeast Anticancer Drug Screen. Data for the bub3 strain (AID 167). The settings on record: S. cerevisiae bub3 mutant strain, at 50.0 µM, stronger effect = higher value. The essentials:
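Part of a panel of yeast mutants defective in DNA damage repair or cell cycle regulation. Each strain is grown with compound, and inhibition is calculated relative to solvent-treated cultures.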

A short description of experiment [6]: NCI Yeast Anticancer Drug Screen. Data for the mlh1 rad18 strain (AID 175). The settings on record: S. cerevisiae mlh1 rad18 strain growth inhibition; at 50.0 µM; stronger effect = higher value. An outline of the steps:
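Steps: expose repair-defective yeast to compound; measure growth; express inhibition against vehicle-treated controls.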

Regarding `CCN(CC)CCNc1ccc(CO)c2sc3ccccc3c(=O)c12`, the growth inhibition in experiment [1] is -16.1%; in experiment [2] it was -28.1%; in experiment [3] it was -10.8%; in experiment [4], 2.6%; in experiment [5], -24.1%; in experiment [6], -14.4%.

In the case of `OCC(O)C(O)C(O)C(O)/C=N/O` (stereo not drawn), the growth inhibition in experiment [1] was 1.4%; in experiment [2], 0.7%; in experiment [3] it was -6.4%; in experiment [4] it was -6.7%; in experiment [5], -1.1%; in experiment [6] it was 3.65%.

Take `CC(CC(=O)c1ccccc1)c1ccccc1` (stereo not drawn): the growth inhibition in experiment [1] was -7.9%; in experiment [2], -18.4%; in experiment [3], -10.7%; in experiment [4], -13.7%; in experiment [5], -19.4%; in experiment [6], 10.2%.

On to `CC[N+](C)(CC)CCO`, for which the growth inhibition in experiment [1] is 13.7%; in experiment [2], -3.8%; in experiment [3], 4.4%; in experiment [4], 10.7%; in experiment [5], 2.9%; in experiment [6] it was 5.05%.

Take `CCOC(=O)c1ccc(NC(=S)P(=O)(c2ccccc2)c2ccccc2)cc1`: the growth inhibition was 41.5% in experiment [1]; 10.2% in experiment [2]; 42.8% in experiment [3]; 30.7% in experiment [4]; 14.9% in experiment [5]; 39.8% in experiment [6].

As to `Cc1ccc(C(=O)c2ccccc2)c(C)c1`, the growth inhibition is 8.65% in experiment [1]; -1.75% in experiment [2]; 0.6% in experiment [3]; -10.4% in experiment [4]; -2.5% in experiment [5]; 28.6% in experiment [6].

Take `N/N=C(/Cc1ccccc1)NNC(N)=S`: the growth inhibition in experiment [1] is 1.95%; in experiment [2], -13.7%; in experiment [3], -26.6%; in experiment [4], -4.2%; in experiment [5] it was -12%; in experiment [6], -0.45%.

Turning to `CCCCC(CC)COC(C)=O` (stereo not drawn), the growth inhibition was 14.4% in experiment [1]; -13.5% in experiment [2]; 2.15% in experiment [3]; 5.2% in experiment [4]; 12% in experiment [5]; 13.8% in experiment [6].

As to `COc1cc(C(=O)N/N=C/c2cccc([N+](=O)[O-])c2)cc(OC)c1OC`, the growth inhibition in experiment [1] was -5.5%; in experiment [2], -13.4%; in experiment [3], -41.9%; in experiment [4], 24.4%; in experiment [5] it was -39.2%; in experiment [6], -64.5%.

As for `CC(=O)c1ccc(C)c(N)c1`, the growth inhibition in experiment [1] is -4.15%; in experiment [2] it was 0.15%; in experiment [3], 6.25%; in experiment [4], -0.6%; in experiment [5], -2.15%; in experiment [6] it was 27.4%.

As to `Cc1nc2ccccc2c(C(=O)O)c1O`, the growth inhibition in experiment [1] is 9.45%; in experiment [2], -10.2%; in experiment [3], 1.5%; in experiment [4] it was 6.65%; in experiment [5] it was 11.1%; in experiment [6], 19.9%.

Regarding `O=S(=O)(O)c1ccc(O)c2ccccc12`, the growth inhibition is -12.6% in experiment [1]; 19.4% in experiment [2]; 0% in experiment [3]; -30.1% in experiment [4]; 11.7% in experiment [5]; 56.2% in experiment [6].

For `O=[N+]([O-])c1ccc(O)c(S(=O)(=O)O)c1`, the growth inhibition in experiment [1] was 8.55%; in experiment [2], -20.6%; in experiment [3], 7.65%; in experiment [4], 15.7%; in experiment [5], -0.45%; in experiment [6], 4.1%.

For `Cc1ccc(CCCC(=O)O)c(C)c1`, the growth inhibition in experiment [1] is 6.5%; in experiment [2], -0.25%; in experiment [3] it was 22.1%; in experiment [4] it was 1.45%; in experiment [5], 28.9%; in experiment [6] it was 45.6%.

Turning to `CC1CCC2C(C)(C)C3CC12CC1OC13C` (stereo not drawn), the growth inhibition in experiment [1] is -17.4%; in experiment [2], -30.4%; in experiment [3], 0.7%; in experiment [4], 4.95%; in experiment [5], 0.65%; in experiment [6], -14.5%.

As to `C/C(O)=C(\C=N\C(N)=S)C(=O)Nc1ccccc1`, the growth inhibition in experiment [1] is -4.6%; in experiment [2], -8.1%; in experiment [3] it was -23.9%; in experiment [4], -0.55%; in experiment [5], -2.45%; in experiment [6], 3.7%.

On to `c1ccc2c(N3CCCCC3)ncnc2c1`, for which the growth inhibition in experiment [1] is 0.85%; in experiment [2], -1%; in experiment [3], -4.65%; in experiment [4] it was 4.8%; in experiment [5], 2.15%; in experiment [6], -3%.

Regarding `O=C(O)c1cccc([N+](=O)[O-])c1`, the growth inhibition in experiment [1] is -28%; in experiment [2] it was -8%; in experiment [3], -21.8%; in experiment [4], -27.1%; in experiment [5], -23.1%; in experiment [6] it was -27.4%.

In the case of `CCCCOC(=O)c1ccc(C(C)C)cc1`, the growth inhibition is 8.85% in experiment [1]; 6.85% in experiment [2]; 8.65% in experiment [3]; -19.4% in experiment [4]; 7.55% in experiment [5]; 4.35% in experiment [6].

As to `CN(C)C(=O)Oc1cccc([N+](C)(C)C)c1`, the growth inhibition was -1.5% in experiment [1]; -8.2% in experiment [2]; 5.95% in experiment [3]; -60.9% in experiment [4]; 0.2% in experiment [5]; -5.35% in experiment [6].

Take `O=C(O)C(Cc1ccccc1)C(=O)O`: the growth inhibition is 5.8% in experiment [1]; -7.15% in experiment [2]; -27.7% in experiment [3]; -33% in experiment [4]; -18.4% in experiment [5]; -7.2% in experiment [6].

`O=[N+]([O-])c1ccc(Cl)c(S(=O)(=O)O)c1`: the growth inhibition was 36.4% in experiment [1]; 21.3% in experiment [2]; 21.2% in experiment [3]; -18.9% in experiment [4]; 10.8% in experiment [5]; 35.5% in experiment [6].

`COc1cc(OC)c2ccc(=O)oc2c1`: the growth inhibition is 27.2% in experiment [1]; 8.4% in experiment [2]; 16.1% in experiment [3]; 6.75% in experiment [4]; 38.5% in experiment [5]; 24.1% in experiment [6].

Consider `O=C1Cc2ccccc2C(=O)O1`, for which the growth inhibition in experiment [1] is 25.9%; in experiment [2], -16.5%; in experiment [3], 1.95%; in experiment [4], -22.1%; in experiment [5], -5.15%; in experiment [6] it was 15.6%.

As for `Nc1ccc(N=Nc2ccc(S(=O)(=O)O)cc2)c2ccccc12`, the growth inhibition in experiment [1] is -0.3%; in experiment [2], 3.15%; in experiment [3] it was -22.4%; in experiment [4] it was -25.9%; in experiment [5], 1.75%; in experiment [6] it was 9.05%.

For the molecule `CC1=C(/C=C/C(C)=C/C=C/C(C)=C/CO)C(C)(C)CCC1`, the growth inhibition in experiment [1] is 14.8%; in experiment [2], 4.45%; in experiment [3], -3.15%; in experiment [4], 10.7%; in experiment [5], -42.2%; in experiment [6], 6.55%.

For `COc1ccc2c(NCCCCCCCCNc3c4ccccc4nc4cc(OC)ccc34)c3ccccc3nc2c1`, the growth inhibition in experiment [1] is 90.8% (active); in experiment [2], 91.4% (active); in experiment [3], 91.8% (active); in experiment [4] it was 89.3% (active); in experiment [5], 90.8% (active); in experiment [6] it was 88.3% (active).

Take `Nc1ccccc1C(=O)Nc1ccc(Cl)cc1Cl`: the growth inhibition in experiment [1] is -9.1%; in experiment [2], -22.4%; in experiment [3] it was 7.4%; in experiment [4] it was 4.85%; in experiment [5], 21.9%; in experiment [6], 2.35%.

With `NNc1ccccc1C(=O)O`, the growth inhibition is 4.4% in experiment [1]; -3.05% in experiment [2]; -2.55% in experiment [3]; -4.15% in experiment [4]; -2% in experiment [5]; 14.8% in experiment [6].

As for `O=C(CC(=O)c1ccccc1O)c1ccccc1`, the growth inhibition was 31.4% in experiment [1]; 43.1% in experiment [2]; 34.4% in experiment [3]; 40.5% in experiment [4]; 62.6% in experiment [5]; 39.9% in experiment [6].

For the molecule `c1ccc(Cc2ccccc2)cc1`, the growth inhibition was 12.8% in experiment [1]; 39.2% in experiment [2]; -21.8% in experiment [3]; 1.5% in experiment [4]; -1.1% in experiment [5]; 1.15% in experiment [6].

Turning to `CC(=O)Nc1cccc(NC(C)=O)n1`, the growth inhibition in experiment [1] is 6.25%; in experiment [2] it was 10.8%; in experiment [3] it was 1.25%; in experiment [4] it was -5%; in experiment [5], 7.8%; in experiment [6], 6.1%.

In the case of `Brc1cnc2ccccc2c1`, the growth inhibition is 12.8% in experiment [1]; 9.05% in experiment [2]; 26.7% in experiment [3]; -7.65% in experiment [4]; -2.55% in experiment [5]; 22.2% in experiment [6].

For the molecule `Cc1cc(C)c(CC(=O)O)c(C)c1`, the growth inhibition is 30.5% in experiment [1]; 6.3% in experiment [2]; 16.9% in experiment [3]; 12.3% in experiment [4]; 4.3% in experiment [5]; 10.4% in experiment [6].

On to `CCOc1ccc(/C=N/N=C(N)N)cc1OCC`, for which the growth inhibition was -31.4% in experiment [1]; -18% in experiment [2]; -17.6% in experiment [3]; -53.4% in experiment [4]; -8.4% in experiment [5]; -11.9% in experiment [6].

In the case of `Cc1ccc(C)n1-c1ccsc1C(=O)NNC(=O)CCl`, the growth inhibition was -13.8% in experiment [1]; -17.8% in experiment [2]; 2.25% in experiment [3]; 22.9% in experiment [4]; -14.5% in experiment [5]; -3.85% in experiment [6].

On to `CC(C)=NNc1ccc([N+](=O)[O-])cc1[N+](=O)[O-]`, for which the growth inhibition in experiment [1] is 35.1%; in experiment [2] it was 12.8%; in experiment [3], 8.3%; in experiment [4], 25.4%; in experiment [5] it was -5.75%; in experiment [6] it was 44.3%.

For `OCc1cccc2ccccc12`, the growth inhibition was 27.6% in experiment [1]; 25.9% in experiment [2]; 13.9% in experiment [3]; -27.4% in experiment [4]; 3.6% in experiment [5]; 24.5% in experiment [6].
